The source of these data is PubChem BioAssay (Tox21).

Results filed as inconclusive are left out. Some compounds were tested as several samples or in several runs, with calls that do not always agree. Active and inactive are the calls of the source. Calls follow the shape of the full dose curve.
% is scaled to controls: 0 for no effect and ±100 for the full control effect; potency is read from the fitted curve at half-maximal effect.

Acetylcholinesterase (Homo sapiens), sequence (P22303 whole entry, looked up): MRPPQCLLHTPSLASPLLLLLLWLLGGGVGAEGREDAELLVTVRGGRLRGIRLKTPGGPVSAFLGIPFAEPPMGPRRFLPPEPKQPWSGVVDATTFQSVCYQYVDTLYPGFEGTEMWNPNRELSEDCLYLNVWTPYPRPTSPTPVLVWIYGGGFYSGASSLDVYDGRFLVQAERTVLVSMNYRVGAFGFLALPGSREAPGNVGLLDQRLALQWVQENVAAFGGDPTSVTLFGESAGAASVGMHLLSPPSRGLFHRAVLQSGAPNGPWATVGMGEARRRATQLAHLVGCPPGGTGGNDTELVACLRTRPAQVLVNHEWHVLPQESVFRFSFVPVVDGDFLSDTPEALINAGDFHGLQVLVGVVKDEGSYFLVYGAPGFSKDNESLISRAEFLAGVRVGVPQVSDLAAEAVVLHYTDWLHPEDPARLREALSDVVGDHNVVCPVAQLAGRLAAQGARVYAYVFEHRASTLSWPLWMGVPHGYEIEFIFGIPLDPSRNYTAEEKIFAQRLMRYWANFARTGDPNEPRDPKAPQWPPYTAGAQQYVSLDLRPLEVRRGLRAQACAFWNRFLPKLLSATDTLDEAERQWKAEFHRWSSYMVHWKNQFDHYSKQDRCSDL

In this assay the target is Acetylcholinesterase (Homo sapiens) (UniProt P22303). The assay can be described thus: Acetylcholinesterase (AChE) small molecule antagonists: colormetric cell-based qHTS assay (AID 1347395). Also: nearly all actives have a fitted effect of over 30% in size. The conditions noted are these: SH-SY5Y cells AChE activity, colorimetric (Ellman); series mostly up to 115 µM; activity, negative = inhibition: at the top concentration. An outline of the steps:
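Endogenous AChE of human neuroblastoma SH-SY5Y cells was measured with an Ellman-type DTNB/acetylthiocholine mix. Compound pretreatment lasted 30 min at 37 C; substrate reaction ran 90 min at 37 C.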
A general note: Quantitative high-throughput screening tests each substance at several concentrations.
`CCN(CC)CC(=O)Oc1ccc(NC(C)=O)cc1`: the “activity, negative = inhibition” value is 2.96% [at 52.9 µM] (inactive). The same measure, in the same setting: the result for `CC(C)(C)OC(=O)c1cccc(N)c1` reads -11.2% (inactive); that for `Cc1c(C)c2c(c(C)c1OC(=O)c1cccnc1)CC[C@@](C)(CCC[C@H](C)CCC[C@H](C)CCCC(C)C)O2`, 0.0153% [at 52.9 µM] (inactive); that for `O=C1C=CC(=O)N1c1ccccc1`, 0.0711% (inactive). Same read-out and setting: the result for `O=C1OC(=O)c2cccc3cccc1c23` reads 1.96% (inactive); that for `O=S(O)O`, 0.406% [at 23.6 µM] (inactive). As to `CN(C)c1ccc(C(=C2C=CC(=[N+](C)C)C=C2)c2ccc(N(C)C)cc2)cc1`, the Potency is 70.6 µM (active).

Consider `CCCC(CC)c1ccccc1` (stereo not given), for which the “activity, negative = inhibition” value is 0.526% (inactive). Turning to `Cc1oc(-c2ccccc2)nc1CCOc1cccc2c1ccn2CCC(=O)O`, the “activity, negative = inhibition” value was 2.52% (inactive). For the molecule `CC(C)CC(=O)CC(C)C`, the Potency entry was “inactive”. Regarding `Nc1cc(Cl)c([N+](=O)[O-])cc1O`, the “activity, negative = inhibition” value was 10.2% (inactive). `O=C(O)CCCCCCC(=O)O`: the “activity, negative = inhibition” value was -4.5% (inactive). Same read-out and setting: for `CC(=O)Nc1ccc(C)cc1C` the value was 0.702% (inactive); for `CCc1cccc2c(CCO)c[nH]c12`, 0.252% [at 52.9 µM] (inactive). On to `OCC(O)CS` (stereo not given), for which the Potency result was “inactive”. Consider `O=C(O)c1ccccc1`, for which the Potency is 3.74 µM (active) and inactive. In the case of `N#CCCN(CCO)CCO`, the “activity, negative = inhibition” value was 0.178% (inactive). Still for that read-out and setting: the result for `NC(=O)NS(=O)(=O)c1ccc(N)cc1` reads -0.314% [at 52.9 µM] (inactive).

For `COc1c(Cl)c(Cl)c(Cl)c(Cl)c1Cl`, the Potency entry is “inactive”. Same read-out and setting: the result for `NC(=O)NC1NC(=O)NC1=O` (stereo not given) reads “inactive”. Consider `Cc1cc(C)cc(N)c1`, for which the “activity, negative = inhibition” value was 1.07% (inactive).

For `CC(=O)Nc1c(I)c(NC(C)=O)c(I)c(C(=O)O)c1I`, the Potency entry is “inactive”. On the same count and under the same terms, the result for `c1ccc2cc3ccccc3cc2c1` reads “inactive”.

Consider `Nc1ncnc(Nc2ccccc2)n1`, for which the “activity, negative = inhibition” value was 2.32% [at 52.9 µM] (inactive). With `Cc1cccnc1`, the Potency result was “inactive”.

Consider `CC(C)(C)NC(N)=O`, for which the “activity, negative = inhibition” value was 6.15% (inactive). The same measure, in the same setting: for `C[N+](C)(C)CCOC(=O)CCC(=O)OCC[N+](C)(C)C` the value was -9.87% [at 52.9 µM] (inactive). For `CCCCC/C(C=O)=C\c1ccccc1`, the Potency result was “inactive”. Regarding `C=C(C)C(=O)OCC1CCCO1` (stereo not given), the “activity, negative = inhibition” value is 3.05% (inactive). Same read-out and setting: for `CCCCOCCOCCOCCOCCO` the value was -4.33% (inactive); for `C/C(CC(C)C)=N\O`, -1.49% (inactive).

In the case of `CC(C)(O)C(=O)c1ccccc1`, the “activity, negative = inhibition” value was 0.185% (inactive). On the same count and under the same terms, the result for `CC/C=C\CCOC(C)OCC` (stereo not given) reads 0.546% [at 52.9 µM] (inactive); that for `CCCCCC(=O)OCC`, 0.667% (inactive); that for `CNC(=S)NN`, 0.36% (inactive).

For `CN1C(C)(C)CC(O)CC1(C)C`, the “activity, negative = inhibition” value is 0.535% (inactive).

For the molecule `C=CCc1ccc(O)c(OC)c1`, the Potency result is “inactive”. Turning to `CCCCCCCCCOCC1CO1` (stereo not given), the “activity, negative = inhibition” value was -1.03% (inactive).

On to `CO[C@H]1C=CO[C@@]2(C)Oc3c(C)c(O)c4c(O)c(c(/C=N/N5CCN(C)CC5)c(O)c4c3C2=O)NC(=O)/C(C)=C\C=C[C@H](C)[C@H](O)[C@@H](C)[C@@H](O)[C@@H](C)[C@H](OC(C)=O)[C@@H]1C`, for which the Potency entry is “inactive”.

On to `C/C(=N\O)c1ccc(OCC(=O)N2CCCCC2)cc1`, for which the “activity, negative = inhibition” value is -1.38% [at 52.9 µM] (inactive).
